Experimental data taken from PubChem BioAssay AID1006 (Sanford-Burnham Center for Chemical Genomics, 2008).
Among all 200,000 compounds or so, about 3,000 (1.5%) were called active. The full list was thinned out, with actives kept by preference. A number with no mark means an inactive call.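 The calls were made as follows: active = inhibition above about 50% when tested at 10 µM (limit read from the data); inactive = the rest.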

target: Luciferin 4-monooxygenase (Photinus pyralis) (UniProt P08659); test: inhibition of purified FLuc reporter enzyme – biochemical, luminescence, ATPLite, artefact control for luciferase-based inhibitor screens, primary screen (AID 1006); conditions: ATPLite firefly luciferase biochemical luminescence, 10 min; at 10 µM; hits give high values
Sequence (P08659 whole entry, looked up): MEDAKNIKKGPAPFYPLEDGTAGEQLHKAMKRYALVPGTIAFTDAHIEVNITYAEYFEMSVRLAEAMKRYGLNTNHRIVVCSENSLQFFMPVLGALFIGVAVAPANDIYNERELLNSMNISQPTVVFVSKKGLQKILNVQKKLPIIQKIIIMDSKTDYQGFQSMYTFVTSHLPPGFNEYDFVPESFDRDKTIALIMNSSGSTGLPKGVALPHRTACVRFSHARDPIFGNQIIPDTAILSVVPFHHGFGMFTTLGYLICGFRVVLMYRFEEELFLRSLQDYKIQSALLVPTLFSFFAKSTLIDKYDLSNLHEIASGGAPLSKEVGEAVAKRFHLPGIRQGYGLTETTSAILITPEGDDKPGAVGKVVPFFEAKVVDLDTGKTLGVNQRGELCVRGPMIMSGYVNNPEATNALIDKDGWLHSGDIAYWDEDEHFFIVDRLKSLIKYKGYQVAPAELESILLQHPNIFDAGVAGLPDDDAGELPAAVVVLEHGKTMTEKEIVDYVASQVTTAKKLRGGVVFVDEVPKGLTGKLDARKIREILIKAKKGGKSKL

Point of comparison: `CN(C)C=NC(=O)c1cccn1-c1ncc(C(F)(F)F)cc1Cl`, inhibition -1.5%. Against it:
- COc1c(Cl)cc(C(=O)Nc2ccc(Cl)cn2)cc1Cl — lower, -5.9%
- O=C(Nc1cccc(S(=O)(=O)Nc2ccc(Cl)cc2)c1)c1ccc2c(c1)OCCO2 — lower, -5.3%
- O=C(Nc1ccc2c(c1)OCCO2)c1ccc(Cl)c(S(=O)(=O)N2CCCCC2)c1 — higher, 0.9%
- O=C(Nc1cccc(Cl)c1N1CCOCC1)c1ccc2c(c1)OCCO2 — higher, -0.6%
- O=C(c1cccc(F)c1)N1CCN(c2ccc([N+](=O)[O-])c3cccnc23)CC1 — lower, -7.7%
- CCCCC(NC(=O)c1cccc(Br)c1)C(=O)O (stereo unspecified) — higher, 0.5%
- O=C(N/N=C/C=C/c1ccco1)c1cccs1 — higher, 12.4%
- COc1cccc(-c2cc(C(=O)N/N=C/c3ccc(OC)c(COC(C)=O)c3)c3ccccc3n2)c1 — lower, -1.7%
- Cc1nnc(SCC(=O)NNC(=O)c2ccc(Cl)cc2)n1CC1CCCO1 (stereo unspecified) — lower, -8.3%
- O=C(Oc1ccccc1)c1ccc2nccnc2c1 — higher, 13.3%
- CC(C)c1nc(-c2ccccn2)no1 — lower, -5.3%
- c1csc(-c2nc(-c3ccncc3)no2)c1 — higher, 17.7%
- COc1nc(-c2ccc(Cl)cc2)ccc1-c1noc(-c2cccs2)n1 — lower, -3.8%
- COc1ccc(NC(=S)N2CCCC(CO)C2)c(OC)c1 (stereo unspecified) — lower, -2.4%
- Cc1ccc(N(C(=O)Cc2cccs2)C(C(=O)NCC2CCCO2)c2ccncc2)cc1 (stereo unspecified) — lower, -3.7%
- CCN(C(=O)COC(=O)c1cc(S(=O)(=O)N2CCc3ccccc32)ccc1OC)C1CCS(=O)(=O)C1 (stereo unspecified) — lower, -6.8%
- CCCN(CC1COc2ccccc2O1)C(=S)Nc1ccc(C)cc1 (stereo unspecified) — lower, -6.7%
- CC(C)CNC(=O)C(=O)Nc1ccc(N(C)C)cc1 — higher, 5.5%
- CCOc1ccc(N2C(=O)CN(c3cccc4ccccc34)C2=S)cc1 — lower, -3.3%
- COc1cc(COCC(O)CN2CCN(Cc3ccc4c(c3)OCO4)CC2)cc(OC)c1OC (stereo unspecified) — lower, -5%
- N/C(=N\OC(=O)Cc1ccc([N+](=O)[O-])cc1)c1ccccn1 — higher, 9.6%
- O=C(OCc1ccc([N+](=O)[O-])cc1)c1ccccn1 — lower, -6%
- CCC(C)N(C)C1CCN(C(=S)Nc2ccc(OC)cc2)CC1 (stereo unspecified) — higher, -0.3%
- COc1ccc(N2CCN(C(=O)CSc3nc4cc(OC)c(OC)cc4cc3C#N)CC2)cc1 — lower, -6.5%
- CCOc1ccc2nc(N3CCCN(C(=O)Nc4ccccc4C)CC3)c(C#N)cc2c1 — lower, -2%
- Cc1ccc2[nH]c(C(=O)O)c(NC(=O)c3ccccc3[N+](=O)[O-])c2c1 — lower, -4.8%
- CCn1cc(C(=O)Nc2cc(C)ccc2C)c(=O)c2ccc(C)nc21 — lower, -5.1%
- c1ccc(CN2CCC(N=C3NN=C(c4ccc5c(c4)OCCO5)CS3)CC2)cc1 — lower, -2.4%
- Cc1cccc(N=C2NN=C(c3c[nH]c4ccccc34)CS2)c1 — lower, -4.7%
- COc1cc(/C=N/NC(=O)CCc2n[nH]c(=O)[nH]c2=O)ccc1O — lower, -6.6%
- Nc1c(NCCc2ccccc2)c2ccccc2oc1=O — lower, -4%
- Cc1ccc(CN2CCN(Cc3cn(C)nc3-c3ccccc3)CC2CCO)o1 (stereo unspecified) — lower, -4.5%
- O=C1CC(c2ccccc2)=NN1c1ccc([N+](=O)[O-])cc1 — lower, -2.5%
- COc1ccc(/C=C(/CC(=O)Nc2ccc(C)cc2)c2nc3ccccc3s2)cc1 — lower, -7.9%
- CCc1ccccc1N1C(=O)C2C3CC(=O)C(c4ccccc43)C2C1=O (stereo unspecified) — lower, -5.1%
- CCc1nnc(NC(=O)[C@@H](NC(=O)c2cccc(C)c2)C(C)C)s1 — lower, -3.8%
- CN1CCN(C(=O)N2c3ccccc3CCc3ccccc32)CC1 — lower, -4.4%
- CCCCn1c(=O)c(C(C)=O)c(O)c2ccccc21 — higher, -1.3%
- Cn1c(=O)c(Sc2ccc(Cl)cc2)c(O)c2ccccc21 — lower, -5.7%
- Cc1ccccc1-n1nc(C)c2c1N=C1C(Cl)=CC(Cl)=CN1C2c1ccc(C(=O)O)cc1 (stereo unspecified) — higher, -0.1%
- COc1ccc(-c2csc(Nc3ccccn3)n2)cc1 — higher, 49.9%
- CCOc1cc(NC(=O)c2ccccn2)c(OCC)cc1NC(=O)c1ccc(OC)cc1 — lower, -2.9%
- O=C(Cc1cccs1)Nc1cccc(-c2nc3ccccc3[nH]2)c1 — lower, -1.9%
- O=C(CCCN1C(=O)/C(=C\c2ccco2)SC1=S)Nc1cccc2ccccc12 — higher, -1.3%
- O=C(CCCN1C(=O)/C(=C/c2ccco2)SC1=S)Nc1ccccc1 — lower, -3.2%
- CN1c2ccccc2-c2nc3ccccc3n2C1c1ccco1 (stereo unspecified) — higher, 1.3%
- CN(c1nc2ccccc2n2c(-c3ccco3)nnc12)S(=O)(=O)c1ccccc1 — lower, -2.9%

With `O=C(Nc1ccc(Cl)cn1)c1ccc2c(c1)OCCO2` the inhibition was 82.7% (active).
`CN1CCN(c2ccc(NC(=O)c3ccc4c(c3)OCCO4)cc2Cl)CC1` was tested, and the inhibition was 51.8% (active).
With `Cc1ccc(-c2cc(C(=O)N/N=C/C=C/c3ccco3)c3ccccc3n2)cc1C` the inhibition was 73.1% (active).
With `c1ccc(-c2noc(-c3cccs3)n2)nc1` the inhibition was 71.2% (active).
For `O=C(Oc1ccc(-c2nc(-c3ccccn3)no2)cc1)c1ccccc1`, the inhibition was 65.5% (active).
`N/C(=N\OC(=O)c1ccc([N+](=O)[O-])cc1)c1ccccn1` was tested, and the inhibition was 91.5% (active).
In the case of `COc1ccc2nc(N3CCCC(O)C3)c(C#N)cc2c1` (stereo unspecified), the inhibition is reported as 54.6% (active).
`Clc1cccc(N=C2NN=C(c3ccc4c(c3)OCCO4)CS2)c1` was tested, and the inhibition was 51.5% (active).
For `COc1ccc(C2=NN(c3nc4ccccc4s3)C(=O)C2)cc1`, the inhibition was 59.7% (active).
In the case of `Cn1c(=O)c(C(=O)Nc2ncccn2)c(O)c2ccccc21`, the inhibition is reported as 70.3% (active).
For `COc1ccc(C(=O)/C=C/Nc2ccccn2)cc1`, the inhibition was 92.4% (active).
For `O=C(CCCN1C(=O)/C(=C/c2ccccc2)SC1=S)Nc1ccc(O)cc1`, the inhibition was 57.6% (active).
With `Cn1c(-c2ccco2)nc2cc3ccccc3cc21` the inhibition was 95.7% (active).
